TGFb inhibitor: TGF-b pathway inhibition; HepG2 CAGA-GFP TGF-b/SMAD3 reporter, GFP fluorescence, 18 h; TGF-beta stimulated, 500 pg/mL final; Potency, µM (titrated, usually from 46.1 µM), without a hit: top-dose activity, negative = inhibition, actives largely listed as inhibitors; hit rate 1.2% among 410,000; AID 588855; also: % is scaled to controls: 0 for no effect and ±100 for the full control effect; nearly all actives have a fitted effect of over 65% in size
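HEPG2 CAGA-GFP reporter cells (1000/well, DMEM with 1% FBS) received compounds, then recombinant TGF-beta at 500 pg/mL final for 18 hours at 37 degrees C. Per-cell GFP summed per well was normalised to unstimulated and stimulated DMSO controls before curve fitting.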
DT40 TDP1 no CPT: qHTS for Inhibitors of human tyrosyl-DNA phosphodiesterase 1 (TDP1): qHTS in cells in absence of CPT | hit rate 15% among 420,000 | Potency, µM (highest dose often 46.2 µM), inactives show top-dose activity change, negative = growth inhibition, hits mostly inhibitors | DT40 Tdp1-/- hTDP1 cells, no CPT, ATP luminescence, 48 h; also: % is scaled to controls: 0 for no effect and ±100 for the full control effect; nearly all actives have a fitted effect of over 55% in size
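Camptothecin absent (DMSO only). Human TDP1-complemented DT40 knockout cells, 400 cells/well, 37 °C for minimum 48 hr; ATP measured via CellTiter-Glo, 30 min dark incubation, luminescence.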
HepG2 tox: counter-screen for TGF-b inhibitors: cytotoxicity in HepG2 cells; HepG2 CAGA-GFP viability, ATP luminescence, 18 h; Potency, µM (highest dose often 46.1 µM), for inactives: at the top dose activity change, negative = cytotoxicity, hits mostly cytotoxic; hit rate 0.76% among 410,000; AID 588856
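CellTiter-Glo luminescence gave cytotoxicity after 18 hours at 37 degrees C. The cells were HepG2 CAGA-GFP in 1% FBS DMEM, stimulated with 500 pg/mL TGF-beta after compound addition. %Activity was normalised to no-cell wells (complete cell-killing) and DMSO (no toxicity), and curves were fitted and classified.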
S2 tox: cell viability loss in ATXN counter-screen; S2 cells (HEK-293 line with an ATXN2-luciferase reporter) viability, CellTiter-Fluor protease fluorescence, 24 h; hit rate 0.49% among 400,000; Potency, µM (doses to about 56.7 µM), actives largely listed as cytotoxic; also: nearly all actives have a fitted effect of over 40% in size
ATXN2 expr inh: ATXN2 expression inhibition; HEK-293 ATXN2-luciferase reporter, luminescence, 24 h; Potency, µM (series often up to 57 µM), for the others: at the highest dose activity change, negative = inhibition, most hits filed as inhibitors; hit rate 0.72% among 360,000; also: % is scaled to controls: 0 for no effect and ±100 for the full control effect; nearly all actives have a fitted effect of over 55% in size
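qHTS (up to 57 uM final) was run with 24 h compound exposure of reporter cells at 37 °C. Each well was multiplexed: SteadyGlo luminescence measured ATXN2-luciferase expression after a fluorogenic Gly-Phe-AFC viability readout (25 uM final).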
DT40 TDP1 CPT: DT40-hTDP1 cell growth loss with CPT. AID 686979. Potency, µM (doses to about 46.2 µM), for the others: at the highest dose activity change, negative = growth inhibition, actives largely listed as inhibitors. hit rate 12% among 420,000. chicken DT40 Tdp1-/-;hTDP1 cells + 20 nM CPT, ATP luminescence, 48 h; also: % is scaled to controls: 0 for no effect and ±100 for the full control effect; nearly all actives have a fitted effect of over 55% in size
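Chicken DT40 Tdp1-/- cells stably complemented with human TDP1 were seeded at 400 cells/well in medium containing 20 nM camptothecin, exposed to pin-transferred compounds, and grown at 37 °C for at least 48 hr. Viability was read as ATP luminescence.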
* hit, by the source's call; i = inactive; ? = inconclusive; . = no result shown; [ ] = remark or other dose. A selection: hits, their analogues and other compounds. The true share with any hit is near 17%. Calls follow the shape of the dose curve; as a rule, active = well fitted curve in the direction sought with a large enough effect; inconclusive = small, poorly fitted or top-dose-only effect, or another doubt; inactive = no such curve, though single readings can be large; an effect the other way counts as inactive or inconclusive. Potency is read from the fitted curve at half-maximal effect.

SMILES | TGFb inhibitor | DT40 TDP1 no CPT | HepG2 tox | S2 tox | ATXN2 expr inh | DT40 TDP1 CPT
Cn1c(=O)c2cc(NC(=S)NCc3ccccc3F)ccc2n1C | 4% | -23% | 4% | ? | 48% | 0%
COc1ccccc1C(=O)C1CCCN(C(=O)CN2CCCCC2=O)C1 (stereo unspecified) | 2% | 11% | 15% | i | . | 7%
CCOc1cc(-c2ccc(OC(=O)c3ccc(Cl)cc3)c(OC)c2)cc(=O)c2c(C)oc(C)c12 | 0% | 5.2µM* | -1% | . | . | 4.6µM*
NC(=O)Cn1c(=O)n(CCCCCC(=O)NCc2ccc3c(c2)OCO3)c(=O)c2sccc21 | -9% | -12% | 9% | . | . | -14%
O=C(NCCCc1ccccc1)c1cccc(Br)c1 | 17% | -25% | 33% | i | . | -12%
CC(=O)N1CCN(c2ccc(NC(=O)c3ccc(C)c([N+](=O)[O-])c3)cc2)CC1 | 26% | -19% | 3% | i | -9% | -23%
Cn1cc(C(=O)NCc2ccccc2)c(=O)c2cc(S(=O)(=O)N3CCOCC3)ccc21 | 35% | -2% | 3% | i | 13% | -1%
CCC(=O)Nc1nnc(S(=O)(=O)N2CCCCCC2)s1 | 13% | -10% | 3% | i | 7% | 0%
Cc1ccc(C(=O)CSc2nnc(-c3ccccc3)n2-c2ccccc2)cc1 | -7% | . | -18% | i | 22% | .
COC(=O)[C@]12CCCCC=C1N(Cc1ccco1)C(=O)[C@H](CC(=O)NCc1ccccc1)C2 | . | -23% | . | i | 6% | -23%
COc1ccc(C(=O)/C=C/c2ccccc2)c(OC)c1 | ? | 12µM* | -57% | ? | ? | -104%
CCn1c(SCC(=O)Nc2nc3ccc(OC)cc3s2)nc2c1c(=O)n(C)c(=O)n2C | -16% | ? | -11% | i | -33% | 18µM*
O=S(=O)(NCc1cn2ccsc2n1)c1cccs1 | 27% | -15% | -1% | i | 8% | -2%
N#C/C(=C\c1cn(Cc2ccccc2F)c2ccccc12)C(=O)NCc1ccco1 | -4% | -17% | -34% | i | -21% | -20%
CC1=Nc2cc(C(=O)NCCc3ccc(Cl)cc3)ccc2Sc2ccc(C)cc21 | 8.9µM* | 6.5µM* | -17% | . | . | 6.5µM*
CN1C(=O)c2ccccc2Sc2ccc(NC(=O)N3CCN(c4ccccc4F)CC3)cc21 | 2% | ? | -8% | . | . | ?
CCC(=O)Nc1c2c(nn1-c1cccc(Cl)c1)CS(=O)(=O)C2 | 3% | 5% | -6% | i | . | -8%
CCOC(=O)[C@]12CCCC=C1N(Cc1ccc(Cl)cc1Cl)C(=O)[C@H](CC(=O)NCCCCc1ccccc1)C2 | . | ? | . | ? | 0% | ?
Cc1ccccc1-c1cnc2c(c1)C(=O)N([C@H](C)CO)C[C@@H](C)[C@H](CN(C)C(=O)c1ccncc1)O2 | 0% | 5% | 7% | i | 0% | 5%
CCCC(O)c1nc2ccccc2n1CCCOc1ccc(Cl)cc1 (stereo unspecified) | ? | 3.3µM* | -41% | i | -10% | 3.7µM*
COc1cc(CNC(=O)c2ccc3nc(Cc4ccccc4)oc3c2)cc(OC)c1OC | ? | 2.6µM* | -41% | ? | ? | 6.5µM*
O=C(COc1cccc(Cl)c1)Nc1ccc(N2CCOCC2)cc1 | ? | ? | -1% | i | 0% | -22%
COc1ccc(-c2nc3c(c(=O)n(C)c(=O)n3C)n2CC2CC(c3ccccc3)=NO2)cc1OC (stereo unspecified) | 6% | 1.5µM* | -12% | i | -7% | 10µM*
COc1ccc(NC(=O)c2c(NC(=O)C(F)(F)F)sc3c2CCCCC3)cc1 | ? | 18µM* | -23% | i | -4% | ?
COc1ccc(N(CC(=O)O)S(=O)(=O)c2ccc(C)cc2)cc1Cl | -18% | -17% | 5% | i | -24% | 2%
SMILES | TGFb inhibitor | DT40 TDP1 no CPT | HepG2 tox | S2 tox | ATXN2 expr inh | DT40 TDP1 CPT
O=C(OCCOc1ccc(F)cc1)c1ccc(S(=O)(=O)N2CCCC2)cc1 | -10% | 2.3µM* | -18% | i | . | -9%
CC(=O)c1ccc(NC(=S)NCc2ccc(Cl)cc2Cl)cc1 | ? | 23µM* | -35% | ? | 1% | ?
CCOCCCn1c(SCC(=O)Nc2ccccc2CC)nc2ccccc2c1=O | ? | 16µM* | 4% | . | . | 16µM*
CN(C(=O)CN1C(=O)/C(=C/c2ccccc2Cl)SC1=S)C1CCS(=O)(=O)C1 (stereo unspecified) | -6% | ? | -5% | i | 3% | 16µM*
COc1cccc(Nc2nc(NCCO)c3ccccc3n2)c1 | 13µM* | 21µM* | -36% | i | -12% | 4.6µM*
CC(C)(C)S(=O)N1Cc2cc(C(=O)N3CCOCC3)nc(-c3cccc(Br)c3)c2[C@@H]1CCO (stereo partly specified) | -18% | -23% | -6% | i | -8% | -19%
O=C(NCCN1CCN(c2ccc([N+](=O)[O-])cc2)CC1)NCc1ccccc1 | ? | 8.2µM* | -18% | i | . | ?
Oc1ccc(Br)cc1C=Nc1ccc(Cl)cc1 | 0% | 19% | -32% | i | 4% | -7%
O=C(Oc1cccccc1=O)c1ccccc1 | 10% | 21µM* | 0% | ? | . | 18µM*
COCCNC(=O)CN(CCc1ccccc1)S(=O)(=O)c1ccc(OC)cc1 | -2% | 4% | -10% | i | 5% | -15%
COc1ccc(CN2C(=O)Cc3c2nc(N)c2c(N)nc(N4CCOCC4)c(C#N)c32)cc1 | 8% | 21µM* | 13% | i | . | 15µM*
Cc1cc(C)c2[nH]c(=O)c(CN(CC3CCCO3)S(=O)(=O)c3ccc4c(c3)OCCO4)cc2c1 (stereo unspecified) | 2% | 23µM* | -1% | i | -7% | ?
CNC[C@@H]1Oc2cc(Br)ccc2S(=O)(=O)N([C@H](C)CO)C[C@@H]1C | -16% | ? | -10% | i | -10% | -11%
CC(C)(C)OC(=O)N1CCC[C@H]1C(=O)Nc1ccc(Br)cc1 | 3% | -14% | 9% | i | . | -7%
CN1CCN(S(=O)(=O)c2ccc(N3CCN(c4ccccc4Cl)CC3)nc2)CC1 | 17% | 15µM* | -3% | i | 9% | 21µM*

From PubChem BioAssay
